The campaign covered roughly 48,000 compounds. About 13,000 (27%) showed an effect of 50% or more. The list shows a part of the results.
System: Wolbachia pipientis
Test: Anti-Wolbachia Cell-Based Screen
Assay type: functional
Set-up: scale not given: in the data most compounds retested in dose-response had high values
Conditions: 5 µM

Structure (SMILES) | Percent Effect
CCOc1cccc(CNc2cnn(CC(C)C)c2CC)c1 | -19.91%
O=C(Cc1ccco1)N1C[C@@H]2COC[C@]2(COCC2CCOCC2)C1 | -6.133%
C1CC(c2noc(C3CC3)n2)CN(Cc2noc(C3CC3)n2)C1 (stereo unspecified) | 0.1706%
O=C(N1CCCC1)N1CCn2c(nnc2C2CCCN2)C1 (stereo unspecified) | 124.8%
CCN1CCOCC12CCN(c1cnccn1)CC2.O=C(O)C(F)(F)F | 94.98%
CCCn1cnnc1CN(C)C(=O)CCC(=O)Nc1cc(C)ccc1F | -24.09%
O=c1c(C(F)(F)F)cccn1Cc1nnc(-c2cccnc2)o1 | -24.3%
Cl.O=C(Nc1ccccc1F)C1=NOC2(CCNCC2)C1 | 2.616%
COCCCn1cnnc1CNC(=O)c1[nH]c2c(C)cc(C)cc2c1C | 0.2132%
CN(Cc1nc(Cc2cccc(F)c2)no1)C1CCOCC1 | 108%
Cc1cnc(-n2cnnc2)c(-c2cccc3c2CCNC3)c1 | -5.841%
CC(C)[C@@H]1CN(C2CCN(Cc3ccccc3)CC2)C[C@H]1NS(C)(=O)=O | 57.6%
CNc1cccc(CC2COCCN(C(=O)c3cncs3)C2)n1 (stereo unspecified) | 126.5%
Cn1cc(Cl)c(CN2CCCC(Cn3cc(CO)nn3)C2)n1 (stereo unspecified) | -2.88%
Cc1ccnc(OC[C@@]23CCO[C@@H]2CCN(S(C)(=O)=O)C3)n1 | 3.207%
Cc1cc(=O)[nH]c(SC(C)C(=O)N2CCCN(C3CCCC3)CC2)n1 (stereo unspecified) | -14.72%
CCCNC(=O)N1CCc2ccc(S(=O)(=O)N3CCOCC3)cc2C1 | -14.34%
Cc1cccc(I)c1C(=O)NCc1ncc[nH]1 | -11.65%
CCCc1cc(NCc2ccc(CO)cc2)n2nccc2n1 | -5.904%
CC(c1ncc(C(C)(C)C)o1)N1CCN(Cc2ccncc2)CC1 (stereo unspecified) | -8.967%
CC(C)N(C)S(=O)(=O)c1ccc2c(c1)CCN(C(=O)c1cnccn1)C2 | 109.6%
CC(=O)NCC(=O)N1CCC2(CC1)NC(=O)CC2c1cccnc1.O=C(O)C(F)(F)F (stereo unspecified) | 7.13%

Structure (SMILES) | Percent Effect
Cc1nn(C)cc1S(=O)(=O)NCC(c1ccccc1)N1CCCCCC1.Cl (stereo unspecified) | 112.3%
CCc1cnc(C)nc1N1CCN(C(N)=O)CC1 | -3.33%
CC(C)(C)OC(=O)NCC1CCN(C(=O)c2ccc(F)cc2F)C1 (stereo unspecified) | 18.58%
Nc1nccnc1C1CN(C(=O)COc2cccnc2)CCO1 (stereo unspecified) | 107.6%
Cc1cc(F)cc2c(NCC(C)(C)C(N)=O)c(C#N)cnc12 | -8.15%
CCN(CC)CCCN1CCN(c2nc(C)cnc2C)CC1 | 20.67%
CNC(=O)c1ccc(S(=O)(=O)NCCc2ccccn2)cc1 | -1.31%
COCCO[C@@H]1C[C@H]2CN(C(=O)c3cnccn3)CCN2C1 | -15.94%
O=C(NC1CCCN(c2ccc(OC(F)F)cc2)C1)c1cc[nH]n1 (stereo unspecified) | 14.46%
NC(=O)CN(C(=O)c1c[nH]c2ncccc12)C1CCCC1 | -3.753%
CN1CCN(C[C@H]2OC[C@@H]3CCN(Cc4ccsc4)C[C@@H]32)CC1 | 98.94%
Cc1cc(N(C)Cc2noc(C)n2)n2nc(C)c(C)c2n1 | 14.08%
CN(C)CCN1CCCC12CCCN(Cc1ccco1)C2.O=C(O)C(F)(F)F.O=C(O)C(F)(F)F.O=C(O)C(F)(F)F (stereo unspecified) | -6.586%
NC(=O)c1c(NC(=O)CCC(=O)O)sc2c1CCc1ccccc1-2 | 188.5%
Cc1nc(C)n(C2CCCN(C(=O)c3csnn3)C2)n1 (stereo unspecified) | -2.311%
Fc1ccc(CN2CCC3(CC2)CN(c2ccccn2)CCO3)cc1.O=C(O)C(F)(F)F.O=C(O)C(F)(F)F | -6.002%
Cc1cc(C)c(CNC(=O)NCCNc2ncccn2)c(=O)[nH]1 | -4.444%
CCCn1ccnc1CN1CCC(Oc2ccc(Cl)cc2)(C(=O)O)CC1 | -1.396%
Cc1ncccc1OC1(C(=O)NCCC2CCCN2C)CCNCC1 (stereo unspecified) | 17.07%
COCC(=O)N1CC(C(=O)NCC2CC2)C2(CCOCC2)C1 (stereo unspecified) | 104.6%
FC(F)(F)c1ccccc1CCC1CCCN(Cc2cscn2)C1 (stereo unspecified) | 15.59%
COc1c(C2CCCN2C(=O)c2cccnc2N(C)C)c(C)nn1C (stereo unspecified) | 107.7%

Structure (SMILES) | Percent Effect
Fc1ccc(OCCCNC2=NCCN2)cc1.I | 63.04%
Cc1cc(C2CCCN(C(=O)CN3CCN(C)CC3)C2)n[nH]1 (stereo unspecified) | 0.3099%
CSc1ncc(CN2CC(Oc3c(C)cccc3C)C2)cn1 | -6.082%
O=C1CCN(C(=O)C2(c3ccc(F)cc3)CCCC2)CCN1 | -16.8%
Cc1nnc(N2CCCC3(CN(c4cccc(F)c4)CCO3)C2)o1 (stereo unspecified) | -14.38%
COCCCN(C)S(=O)(=O)c1ccc(C(F)(F)F)cc1C#N | 0.354%
CC(=O)Nc1nc(CN2CCn3c(nnc3C3CC3)C2)cs1 | -1.677%
Cc1cc(NCC(C)C)ccc1C(=O)N(C)C | -5.944%
Cc1nn(C)c2nc(N(C)CC3CCN(CC(C)C)C3)sc12 (stereo unspecified) | -16.91%
CN1CCCC(Cc2cc(N(C)C)ncn2)C1 (stereo unspecified) | 94.81%
O=C(N1CCCC1)N1Cc2nccn2CC(Cn2ncccc2=O)C1 (stereo unspecified) | 113.1%
CCc1cc(NCCCC2CCOC2)n2nccc2n1 (stereo unspecified) | -1.009%
CCc1nnc2n1CCN(C(=O)c1cnc(-c3cccs3)s1)C2 | -0.7102%
CC(C)c1noc([C@@H]2C[C@H](NS(=O)(=O)Cc3ccccc3)CN2C)n1 | -6.361%
CCCN1CCCC2(CCN(Cc3noc(C4CCCC4)n3)C2)C1=O (stereo unspecified) | -0.09411%
O=C(Cc1cccc(O)c1)NC1CCN(c2cccc(Cl)c2)C1 (stereo unspecified) | 1.358%
OC1(Cn2ccc3ncccc32)CCN(Cc2cc(F)cc(F)c2)CC1 | 107.3%
Cc1ccc2[nH]c(CN3CC[C@@H](N4CCN(C)CC4)[C@H](O)C3)c(C)c2c1 | 130.9%
CCS(=O)(=O)N1CCc2nc(N3CCCC3)nc(N(C)C)c2CC1 | 3.292%
Cc1nc(-c2ccccc2)sc1CSCCC(N)=O | 7.014%
O=C(N1CCCO1)[C@@]12CCO[C@@H]1CCN(Cc1ccsc1)C2 | 127%
CN1CCC(CN2CCC3(CCCN(Cc4ccoc4)C3)C2=O)CC1.O=C(O)C(F)(F)F.O=C(O)C(F)(F)F (stereo unspecified) | 107.1%

Reference: ChEMBL document CHEMBL3988442, “University of Dundee, Small-Polar-MMV Screening Library” (2021)
